Source: PubChem BioAssay (NCI)
This is part of a sample that, as a whole, favours compounds with a hit. Of some 83,000 tested, about 20% had one in any assay.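 Negative percent growth values reflect cell death: -40 means 40% of the cells present at the start died, and -100 means all died.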 A number with no mark means an inactive call. Activity calls are given as the source filed them. How the source made its calls: active means growth percent below 10; inactive means the rest.

system: KM12 colon; assay: NCI-60 one-dose screen, 48 h (100 = growth as untreated, 0 = no growth, -100 = all killed); conditions: 10 µM unless noted

SMILES	growth
COc1cc(C2CC(c3ccccc3)=NN2C=O)ccc1Oc1nc2c(c(=O)n(C)c(=O)n2C)n1C (stereo not drawn)	74.7%
COc1ccc2[nH]cc(C3(c4c[nH]c5ccc(OC)cc45)C(=O)Nc4ccc(F)cc43)c2c1	51.1%
CC1=CC(=O)OC1C/C=C(\C)CCC1[C@@]2(C)CCC[C@@](C)(C(=O)O)C2CC[C@@]1(C)O (stereo partly drawn)	26.4%
CC1=C(/C=C/C(C)=C/C=C(C(=O)O)\C(C)=C\C(=O)O)C(C)(C)CCC1	110%
CCN(CCC#N)c1ccccc1	114%
CCCCOC(=O)c1cc(O)c(O)c(O)c1	69%
COc1cccc(-c2nc3sccn3c2-c2ccnc(NCCN3CCCNS3(=O)=O)n2)c1	103%
CC(=O)Oc1ccccc1C(=O)Nc1ncc([N+](=O)[O-])s1	24.7%
Cc1ccc([C@H]2c3[nH]c4ccccc4c3C[C@H]3C(=O)N(CCCCCCC(=O)NO)CC(=O)N23)cc1	48.2%
COc1ccc(-c2cc(-c3cn(-c4cccc(Cl)c4)nc3-c3ccc(OC)cc3)[nH]c(=S)n2)cc1	86.7%
CCn1c(Cc2ccccc2Nc2c(Cl)cccc2Cl)nnc1SCC(=O)Nc1ccccc1C(F)(F)F	97.6%
COc1cc(/C=C/c2cc(/C=C/c3ccc(O)c(OC)c3)n(C(=O)c3ccccc3Br)n2)ccc1O	4.98% (active)
CCOC(=O)C(Cc1ccccc1)n1c(O)c(/C=N/c2ncc(Cc3ccc(Cl)cc3Cl)s2)sc1=S (stereo not drawn)	10.8%
Cc1nn(-c2cccc(Cl)c2)c(C)c1N=Nc1ccc(Br)cc1	100%
O=C(N/N=C\c1cc(Br)ccc1O)c1ccncc1	25.8%
CC(C)OC1OC(OC(C)C)C(OC(C)C)OC1OC(C)C (stereo not drawn)	95.2%
COc1ccc2c(c1)C1=NN(C(=O)CO)[C@H](c3ccc(OC(F)(F)F)cc3)[C@@H]1CC2	102%
Cn1c(-c2ccccc2)cc(=O)n1-c1ccccc1	103%
CC(C)(C)c1ccc(C(=O)Nc2sc3cc(O)ccc3c2C(N)=O)cc1	34.6%

SMILES	growth
O=C1N(Cc2ccccc2Cl)c2ccccc2C12NN=C(c1ccccc1)S2 (stereo not drawn)	50.8%
CC(=O)c1ccc(N2C(=O)c3ccc(Oc4ccccc4)cc3C2=O)cc1	95.6%
CC1CCCN(CCCCOc2ccc(-c3ccc(C#N)cc3)cc2)C1 (stereo not drawn)	96.1%
CNC(=O)c1c(NC(=O)c2cccc(C(F)(F)F)c2)sc2c1CCC(=O)C2	-12.9% (active)
OC(COCc1ccccc1)COCc1ccccc1	105%
CN1CCCN(CCNc2nccc(-c3c(-c4cccc(O)c4)nc4sccn34)n2)S1(=O)=O	64.8%
CC(=O)NC1C(O[C@H]2C[C@H]3[C@@H]4CC=C5C[C@@H](O)CC[C@]5(C)[C@H]4CC[C@]3(C)[C@H]2[C@H](C)C(=O)CCC(C)C)OCC(O)C1O (stereo partly drawn)	70.1%
CN(C)c1nc(-c2cccs2)n2nc(-c3ccc(Cl)cc3)cc2n1	72.5%
O=C1NN(C(=O)c2ccccc2)C(c2ccc(Cl)c(Cl)c2)=C/C1=C\c1ccccc1[N+](=O)[O-]	4.6% [6.75 µM] (active)
COc1ccc(C(=O)OC2C(OC3C(O)COC(O[C@H]4C[C@H]5[C@@H]6CC=C7C[C@@H](O)CC[C@]7(C)[C@H]6CC[C@]5(C)[C@H]4[C@H](C)C(=O)CCC(C)C)C3OC(=O)C(C)C)OCC(O)C2O)cc1 (stereo partly drawn)	36.3%
CCSCC1CC(O)(c2ccccc2)C(c2ccccc2)C(c2ccc(F)cc2)O1 (stereo not drawn)	-9.64% (active)
Nc1c(N)c2ccccc2c2ccccc12	116%
Cc1csc(N/N=C/c2ccncc2)n1	106%
COc1ccc(-c2cc(C(=O)Nc3ccc(C)cc3)nc3[nH]c(=O)sc23)cc1	67.4%
COc1ccccc1-[n+]1cc(-c2ccc(-c3ccccc3)cc2)n2c1CCCCC2	4.15% (active)
COc1ccc(/C=N/NC(N)=S)c(OC)n1	102%
Nc1c(Br)cc2c(c1Br)Cc1cc(Cl)ccc1-2	98.7%
Nc1nc(NC2CC2)cc(-c2cccc(Cl)c2Cl)n1	47.8%
COc1cc2c(c(OC)c1O)C(=O)C(OC)C(c1ccc(O)c(O)c1)O2 (stereo not drawn)	8.81% (active)
